# Measured values as given in PubChem BioAssay (EPA / NIEHS).
# Results filed as inconclusive are left out. Active and inactive are the calls of the source. The calls were made as follows, unless noted: active = hit-call score of the fitted dose curve at least 0.9, where 1 is the maximum; inactive = score below 0.9.
# Assays:
# [1] = read-out: E-selectin (Homo sapiens) (UniProt P16581); test: BSK_3C_Eselectin: BioMAP Diversity Plus: 3C Assay for Eselectin Biomarker Activity (AID 2283015); conditions: primary human endothelial cells (HUVEC); actives raise or lower the signal;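 as to outcome: cell surface E-selectin protein quantified by ELISA 24 h after dosing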
# How it was run: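 HUVEC, 3C stimulation; compound exposure 24 h; E-selectin by ELISA; gain- or loss-of-signal fitted bidirectionally vs DMSO baseline.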
# [2] = read-out: Interleukin-1 alpha (IL1a), IL1A (gene 3552); test: BSK_BE3C_IL1a: BioMAP Diversity Plus: BE3C Assay for Interleukin-1 alpha (IL1a) Biomarker Activity (AID 2283016); conditions: primary human bronchial epithelial cells; actives raise or lower the signal
# How it was run: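 IL-1a measured by ELISA after 24 h treatment of human primary bronchial epithelial cells, with gain or loss of signal fitted versus DMSO. Parallel cultures stained with SRB gauge overt cytotoxicity.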
# [3] = read-out: Monocyte Chemoattractant Protein-1 (MCP1), CCL2 (gene 6347); test: BSK_3C_MCP1: BioMAP Diversity Plus: 3C Assay for Monocyte Chemoattractant Protein-1 (MCP1) Biomarker Activity (AID 2283017); conditions: primary human endothelial cells (HUVEC); actives raise or lower the signal
# How it was run: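 HUVEC, 3C system; 24 h chemical exposure; MCP-1 by ELISA; bidirectional curve fit vs DMSO baseline.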
# [4] = read-out: Human Leukocyte Antigen - DR isotype (HLADR), HLA-DRA (gene 3122); test: BSK_3C_HLADR: BioMAP Diversity Plus: 3C Assay for Human Leukocyte Antigen - DR isotype (HLADR) Biomarker Activity (AID 2283019); conditions: primary human endothelial cells (HUVEC); actives raise or lower the signal
# How it was run: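 HUVEC, 3C stimulation, 24 h post-dose; HLA-DR by ELISA; bidirectional curve fit vs DMSO baseline; gain or loss of signal scored.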
# [5] = read-out: Interleukin-8 (IL8), CXCL8 (gene 3576); test: BSK_3C_IL8: BioMAP Diversity Plus: 3C Assay for Interleukin-8 (IL8) Biomarker Activity (AID 2283020); conditions: primary human endothelial cells (HUVEC); actives raise or lower the signal
# How it was run: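 IL-8 was measured by ELISA in HUVEC cultures 24 h after chemical dosing, with gain or loss of signal fitted relative to DMSO. Parallel SRB total-protein staining tracked overt cytotoxicity.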
# [6] = read-out: Monokine induced gamma interferon (MIG), CXCL9 (gene 4283); test: BSK_3C_MIG: BioMAP Diversity Plus: 3C Assay for Monokine induced gamma interferon (MIG) Biomarker Activity (AID 2283021); conditions: primary human endothelial cells (HUVEC); actives raise or lower the signal;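 as to AC50: MIG protein level measured by immunoassay in the treated endothelial cultures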
# How it was run: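 ELISA measurement of MIG in human umbilical vein endothelial cells 24 h after treatment. Cytotoxicity tracked by SRB staining in parallel cultures; gain or loss of signal fitted relative to DMSO.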
# [7] = target: human Vitamin D Receptor (VDR), VDR (gene 7421) (UniProt P11473); test: ATG_VDR_TRANS: Attagene TRANS-FACTORIAL HepG2 Assay for human Vitamin D Receptor (VDR) (AID 2283022; active = hit-call score of the fitted dose curve at least 0.9, where 1 is the maximum)
# Chain of human Vitamin D Receptor (VDR), VDR (gene 7421) (P11473 whole entry, looked up, the tested form may be a part): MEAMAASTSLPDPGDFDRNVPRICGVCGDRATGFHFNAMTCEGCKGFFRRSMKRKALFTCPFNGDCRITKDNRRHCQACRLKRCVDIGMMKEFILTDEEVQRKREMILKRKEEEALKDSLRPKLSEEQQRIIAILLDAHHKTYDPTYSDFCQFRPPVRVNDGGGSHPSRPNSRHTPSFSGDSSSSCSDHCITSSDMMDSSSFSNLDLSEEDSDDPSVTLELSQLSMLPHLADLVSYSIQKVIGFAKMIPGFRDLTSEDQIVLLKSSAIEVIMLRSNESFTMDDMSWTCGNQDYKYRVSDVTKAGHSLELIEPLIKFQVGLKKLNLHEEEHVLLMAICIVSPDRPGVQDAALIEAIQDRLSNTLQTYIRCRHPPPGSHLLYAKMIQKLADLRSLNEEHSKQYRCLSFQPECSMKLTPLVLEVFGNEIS
# How it was run: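 RT-PCR/capillary electrophoresis read-out of reporter mRNA induction in transiently transfected HepG2; 24 h dosing; chimeric NR-Gal4 (TRANS format); gain-of-signal fit against DMSO baseline.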
# [8] = BSK_3C_SRB: Viability Assessment in the BioMAP Diversity Plus: 3C Assay (AID 2283023); conditions: primary human endothelial cells (HUVEC);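 also: fitted both ways against DMSO so a hit may be signal rise or drop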
# How it was run: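 HUVEC, 24 h post-dose; 10% TCA fix, 0.1% SRB stain, A560 nm. Bidirectional curve fit vs DMSO negative control.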
# [9] = read-out: Matrix Metallopeptidase 1 (MMP1), MMP1 (gene 4312); test: BSK_BE3C_MMP1: BioMAP Diversity Plus: BE3C Assay for Matrix Metallopeptidase 1 (MMP1) Biomarker Activity (AID 2283024); conditions: primary human bronchial epithelial cells; actives raise or lower the signal
# How it was run: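 ELISA measurement of MMP-1 after 24 h compound exposure of primary human bronchial epithelial cells. Changes in either direction fitted relative to DMSO; parallel SRB staining checked overt cytotoxicity.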
# [10] = read-out: Pselectin, SELP (gene 6403); test: BSK_4H_Pselectin: BioMAP Diversity Plus: 4H Assay for Pselectin Biomarker Activity (AID 2283026); conditions: primary human endothelial cells (HUVEC); actives raise or lower the signal
# How it was run: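 ELISA of surface P-selectin on HUVEC, 24 h after dosing, with parallel SRB staining (0.1% after 10% TCA fixation, 560 nm) for overt cytotoxicity. Activity fitted in both directions relative to DMSO.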
# [11] = BSK_4H_SRB: Viability Assessment in the BioMAP Diversity Plus: 4H Assay (AID 2283027); conditions: primary human endothelial cells (HUVEC);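 also: cells exposed to compound for 24 h before staining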;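 as to AC50: curves fitted both ways versus DMSO so AC50 may be loss or gain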
# How it was run: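 Cytotoxicity read-out in primary human endothelial cells: after 24 h compound exposure, cells were TCA-fixed (10%), stained with 0.1% SRB and absorbance taken at 560 nm. Values fitted in both directions relative to DMSO.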
# [12] = BSK_BE3C_SRB: Viability Assessment in the BioMAP Diversity Plus: BE3C Assay (AID 2283028); conditions: primary human bronchial epithelial cells;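 as to AC50: fitted both ways so AC50 may mark signal gain or loss versus DMSO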
# How it was run: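 Primary human bronchial epithelium; chemical dosing, 24 h; 10% TCA fix, 0.1% SRB stain, A560; bidirectional fit vs DMSO baseline.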
# [13] = read-out: Vascular endothelial growth factor receptor 2 (Homo sapiens) (UniProt P35968); test: BSK_4H_VEGFRII: BioMAP Diversity Plus: 4H Assay for Vascular endothelial growth factor receptor 2 (VEGFR2) Biomarker Activity (AID 2283031); conditions: primary human endothelial cells (HUVEC); actives raise or lower the signal;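 as to AC50: cell-surface VEGFR2 protein level quantified by ELISA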
# How it was run: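 HUVEC (human primary), 4H system; 24 h post-dose; VEGFRII by ELISA; bidirectional curve fit vs DMSO baseline; gain or loss of signal scored.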
# [14] = read-out: Human Leukocyte Antigen - DR isotype (HLADR), HLA-DRA (gene 3122); test: BSK_BE3C_HLADR: BioMAP Diversity Plus: BE3C Assay for Human Leukocyte Antigen - DR isotype (HLADR) Biomarker Activity (AID 2283032); conditions: primary human bronchial epithelial cells; actives raise or lower the signal
# How it was run: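 Cell-surface HLA-DR ELISA readout at 24 h after dosing in the BE3C primary human lung bronchial epithelial system; gain or loss of signal against DMSO, with parallel sulforhodamine B staining of total protein for overt cytotoxicity.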
# [15] = read-out: Vascular cell adhesion molecule 1 (VCAM1), VCAM1 (gene 7412); test: BSK_4H_VCAM1: BioMAP Diversity Plus: 4H Assay for Vascular cell adhesion molecule 1 (VCAM1) Biomarker Activity (AID 2283033); conditions: primary human endothelial cells (HUVEC); actives raise or lower the signal;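 as to outcome: cell-surface VCAM-1 protein measured by ELISA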
# How it was run: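 VCAM-1 ELISA read 24 h after chemical dosing of HUVEC in the BioMAP 4H system, with gain or loss of signal fitted relative to DMSO. Parallel SRB staining (560 nm) checked overt cytotoxicity.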
# [16] = read-out: Interferon-gamma inducible Protein 10 (IP10), CXCL10 (gene 3627); test: BSK_BE3C_IP10: BioMAP Diversity Plus: BE3C Assay for Interferon-gamma inducible Protein 10 (IP10) Biomarker Activity (AID 2283034); conditions: primary human bronchial epithelial cells; actives raise or lower the signal
# How it was run: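 IP-10 quantified by ELISA in human primary bronchial epithelial cell cultures at 24 hours post-dosing. Gain or loss of signal fitted relative to DMSO; parallel SRB staining assessed overt cytotoxicity.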
# [17] = read-out: Thrombomodulin, THBD (gene 7056); test: BSK_3C_Thrombomodulin: BioMAP Diversity Plus: 3C Assay for Thrombomodulin Biomarker Activity (AID 2283029); conditions: primary human endothelial cells (HUVEC); actives raise or lower the signal
# How it was run: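 ELISA measurement of thrombomodulin on HUVEC surface 24 h after chemical dosing; activity fitted in both directions relative to DMSO vehicle.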
# [18] = read-out: Monocyte Chemoattractant Protein-1 (MCP1), CCL2 (gene 6347); test: BSK_4H_MCP1: BioMAP Diversity Plus: 4H Assay for Monocyte Chemoattractant Protein-1 (MCP1) Biomarker Activity (AID 2283018); conditions: primary human endothelial cells (HUVEC); actives raise or lower the signal
# How it was run: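 ELISA of MCP-1 (CCL2) 24 h after chemical dosing of HUVEC in the BioMAP 4H system. Gain or loss versus DMSO fitted; parallel SRB staining (560 nm) tracked overt cytotoxicity.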
# [19] = read-out: Urokinase-type plasminogen activator receptor (uPAR), PLAUR (gene 5329); test: BSK_4H_uPAR: BioMAP Diversity Plus: 4H Assay for Urokinase-type plasminogen activator receptor (uPAR) Biomarker Activity (AID 2283030); conditions: primary human endothelial cells (HUVEC); actives raise or lower the signal
# How it was run: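 HUVEC, 24 h post-dose; uPAR by ELISA; bidirectional fit vs DMSO baseline.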
# [20] = BSK_3C_Vis: BioMAP Diversity Plus: 3C Assay for Morphology Visualization (AID 2283025); conditions: primary human endothelial cells (HUVEC);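 also: fitted both ways so gain or loss versus DMSO counts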;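 as to AC50: light microscopy image of cell morphology used as background control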
# How it was run: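 Light-microscopy visualization of HUVEC cultures at 24 h post-treatment, with DMSO as baseline for bidirectional fitting.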
# Chain of E-selectin (Homo sapiens) (P16581 whole entry, looked up): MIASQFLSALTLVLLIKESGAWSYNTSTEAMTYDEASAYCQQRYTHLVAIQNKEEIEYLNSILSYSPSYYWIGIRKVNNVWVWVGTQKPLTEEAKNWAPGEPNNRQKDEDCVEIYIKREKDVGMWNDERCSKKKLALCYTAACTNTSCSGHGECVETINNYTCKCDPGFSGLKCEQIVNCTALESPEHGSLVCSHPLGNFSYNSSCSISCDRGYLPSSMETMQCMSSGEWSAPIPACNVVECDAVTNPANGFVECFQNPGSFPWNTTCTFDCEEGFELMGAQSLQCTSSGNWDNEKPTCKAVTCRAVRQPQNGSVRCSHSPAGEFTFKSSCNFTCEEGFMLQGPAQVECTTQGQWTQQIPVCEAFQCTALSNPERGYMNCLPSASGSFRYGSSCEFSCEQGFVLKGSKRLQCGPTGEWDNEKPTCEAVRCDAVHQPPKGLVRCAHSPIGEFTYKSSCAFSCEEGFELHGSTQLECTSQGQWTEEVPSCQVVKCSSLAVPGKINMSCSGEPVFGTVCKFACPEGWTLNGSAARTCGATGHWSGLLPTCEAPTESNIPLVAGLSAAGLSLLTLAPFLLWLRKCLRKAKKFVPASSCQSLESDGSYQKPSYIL
smiles,measurement,setting,value
O=C(OC1CCCCC1)c1ccccc1C(=O)OC1CCCCC1,AC50,[1],11.3 µM (active)
same,AC50,[2],11.6 µM (active)
same,AC50,[3],11.7 µM (active)
same,AC50,[4],8.72 µM (active)
same,AC50,[5],8.46 µM (active)
same,outcome,[6],inactive
same,outcome,[7],inactive
same,AC50,[8],10.9 µM (active)
same,AC50,[9],4.58 µM (active)
same,AC50,[10],9.57 µM (active)
same,AC50,[11],13 µM (active)
same,outcome,[12],inactive
same,AC50,[13],9.97 µM (active)
same,AC50,[14],13 µM (active)
same,AC50,[15],20.9 µM (active)
same,AC50,[16],20.9 µM (active)
CC(C)c1ccc(CO)cc1,outcome,[1],inactive
same,outcome,[2],inactive
same,outcome,[3],inactive
same,outcome,[4],inactive
same,outcome,[5],inactive
same,outcome,[6],inactive
same,outcome,[7],inactive
same,outcome,[8],inactive
same,outcome,[9],inactive
same,outcome,[10],inactive
same,outcome,[11],inactive
same,outcome,[12],inactive
same,outcome,[17],inactive
same,outcome,[13],inactive
same,outcome,[14],inactive
same,outcome,[15],inactive
O=c1[nH]c(=O)[nH]c(=O)[nH]1,outcome,[1],inactive
same,outcome,[2],inactive
same,outcome,[3],inactive
same,outcome,[18],inactive
same,outcome,[4],inactive
same,outcome,[5],inactive
same,outcome,[6],inactive
same,outcome,[7],inactive
same,outcome,[8],inactive
same,outcome,[9],inactive
same,outcome,[10],inactive
same,outcome,[11],inactive
same,outcome,[12],inactive
same,outcome,[19],inactive
same,outcome,[13],inactive
same,outcome,[14],inactive
same,outcome,[15],inactive
COP(=S)(OC)Oc1ccc(S(=O)(=O)N(C)C)cc1,outcome,[1],inactive
same,outcome,[2],inactive
same,outcome,[3],inactive
same,AC50,[4],32.3 µM (active)
same,outcome,[5],inactive
same,outcome,[6],inactive
same,outcome,[7],inactive
same,outcome,[8],inactive
same,outcome,[9],inactive
same,outcome,[20],inactive
same,outcome,[10],inactive
same,outcome,[11],inactive
same,outcome,[12],inactive
same,outcome,[17],inactive
same,outcome,[19],inactive
same,outcome,[13],inactive
same,outcome,[14],inactive
CCC(C)(C)c1ccc(O)c(C(C)(C)CC)c1,AC50,[1],10.4 µM (active)
same,AC50,[2],32.5 µM (active)
same,AC50,[3],9.92 µM (active)
same,AC50,[18],11.1 µM (active)
same,AC50,[4],7.84 µM (active)
same,AC50,[5],8.88 µM (active)
same,AC50,[6],13.3 µM (active)
same,AC50,[7],55 µM (active)
same,AC50,[8],7.65 µM (active)
same,AC50,[9],34.8 µM (active)
same,AC50,[20],6.71 µM (active)
same,AC50,[10],7.72 µM (active)
same,AC50,[11],11.7 µM (active)
same,AC50,[12],28.8 µM (active)
same,AC50,[17],34.5 µM (active)
same,AC50,[19],11.4 µM (active)
same,outcome,[13],inactive
same,AC50,[14],25.2 µM (active)
same,AC50,[15],10.4 µM (active)
C=CC(=O)N(C)C,outcome,[7],inactive
CCOC(=O)Nc1cccc(OC(=O)Nc2ccccc2)c1,outcome,[7],inactive
OCc1ccco1,outcome,[1],inactive
same,outcome,[3],inactive
same,outcome,[4],inactive
same,outcome,[5],inactive
same,outcome,[6],inactive
same,outcome,[7],inactive
same,outcome,[8],inactive
same,outcome,[9],inactive
same,outcome,[10],inactive
same,outcome,[11],inactive
same,outcome,[12],inactive
same,outcome,[13],inactive
same,outcome,[14],inactive
same,outcome,[16],inactive
ClCc1cccnc1,outcome,[7],inactive
C=C(C)C(=O)[O][Sn]([CH2]CCC)([CH2]CCC)[CH2]CCC,AC50,[1],0.148 µM (active)
same,AC50,[3],0.46 µM (active)
same,AC50,[4],0.233 µM (active)
same,AC50,[5],0.148 µM (active)
same,AC50,[6],0.148 µM (active)
same,outcome,[7],inactive
same,AC50,[8],0.148 µM (active)
same,AC50,[9],0.148 µM (active)
same,AC50,[20],0.468 µM (active)
same,AC50,[10],0.148 µM (active)
same,AC50,[11],0.148 µM (active)
same,AC50,[12],0.148 µM (active)
same,AC50,[19],0.148 µM (active)
same,AC50,[14],0.148 µM (active)
same,AC50,[16],0.336 µM (active)
